Test results from the supplement of paper PMC11219838.
A number with no mark means an inactive call.

How the values were obtained:
[1] = system: Caenorhabditis elegans dauer (daf-2(e1370)); assay: proportion of mobile C. elegans dauer larvae relative to DMSO control (fraction of DMSO control); higher = more viable, less nematicidal, active = 0.63 or less; extreme values may be limits of the assay; settings: 60 µM; 5 days; temperature: 20 °C
Procedure, shortened: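 Compound was added by pinning to 60 µM final, giving 0.6% v/v DMSO, in 96-well plates containing about 20 C. elegans dauers per well in liquid NGM. These dauers came from synchronized larvae held on MYOB plates with E. coli OP50 for 48 h at 25 °C. Plates were sealed and shaken at 200 rpm at 20 °C for 5 days. Under a dissection microscope, the proportion of mobile worms was scored relative to DMSO wells, and two biological replicates were averaged.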

Ditylenchus dipsaci = assay: proportion of mobile D. dipsaci (mixed stage) relative to DMSO control (fraction of DMSO control); higher = more viable, less nematicidal, active = 0.86 or less; extreme values may be limits of the assay; settings: 60 µM; 5 days; temperature: 20 °C
Procedure, shortened: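 D. dipsaci were grown on pea plants in Gamborg B-5 agar and extracted through a filter funnel into water, and about 20 worms were added per 96-well well in distilled water. Compound was pinned to 60 µM final (0.6% v/v DMSO), and sealed plates were shaken at 200 rpm for 5 days at 20 °C. After 2 µL 1 M NaOH was added, mobile worms were scored microscopically. Mobility was expressed relative to DMSO controls and averaged over two biological replicates.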

Structure (SMILES)	proportion of mobile C. elegans dauer larvae [1]	proportion of mobile D. dipsaci (Ditylenchus dipsaci)
CCOc1cc(-c2nc(-c3ccccc3C)no2)cc(OCC)c1OCC	1	1
CCNC(=O)c1ccccc1-c1nc(-c2ccc(F)cc2)no1	1	1
COc1cccc(-c2noc(COc3ccc(Cl)cc3)n2)c1	1	1
COc1ccccc1-c1nc(-c2ccccc2Cl)no1	1	1
Fc1cccc(Cl)c1CSc1nnc(-c2ccccc2Cl)o1	1	1
CC(C)C(=O)Nc1ccccc1-c1nc(-c2ccccc2)no1	1	1
Cc1ccccc1OCc1nc(-c2ccc3c(c2)OCO3)no1	1	1
Cc1ccc(NC(=O)CSc2nnc(-c3ccco3)o2)cc1Cl	1	0.5 (active)
COc1cccc(-c2nc(-c3ccc(Br)cc3)no2)c1	0.6 (active)	1
COc1cccc(OCc2nc(-c3cccc(C)c3)no2)c1	1	1
Cc1ccc(-c2noc(-c3ccc(Cl)cc3)n2)cc1	1	1
CC(=O)Nc1c(C)ccc(CNC(=O)CSc2nnc(-c3ccc(C(C)(C)C)cc3)o2)c1C	1	1
Cc1ccc(-c2nc(-c3ccncc3)no2)c(Cl)c1	1	1
O=C(Nc1ccc(-c2noc(-c3ccc(Cl)cc3)n2)cc1)c1ccco1	1	1
COc1cccc(-c2noc(-c3ccc(Cl)cc3)n2)c1	0.562 (active)	1
COc1nc2ccc(C)cc2cc1-c1noc(-c2ccncc2)n1	1	1
c1ccc2cc(-c3nc(-c4ccncc4)no3)ccc2c1	1	1
Ic1ccc(OCc2nc(-c3ccncc3)no2)cc1	1	1
c1ccc(-c2nnc(SCc3nc4ccccc4[nH]3)o2)cc1	1	1
COc1ccc(NC(=O)c2ccccc2-c2nc(-c3ccccc3C)no2)cc1	1	1
CCc1nnc(NC(=O)CSc2nnc(-c3ccc(Cl)cc3Cl)o2)s1	1	1
Brc1ccc(-c2noc(-c3ccc(Br)o3)n2)o1	1	1
CNC(=O)c1ccccc1-c1nc(-c2ccc(Cl)cc2)no1	1	1
CCCCc1nc(-c2ccc(-c3ccc(C)cc3)nc2OC)no1	1	1

Structure (SMILES)	proportion of mobile C. elegans dauer larvae [1]	proportion of mobile D. dipsaci (Ditylenchus dipsaci)
CCCc1ccc(-c2nc(-c3cccnc3)no2)cc1	0.926	0.562 (active)
Clc1ccc(-c2nc(-c3ccccc3Br)no2)cc1	1	1
COc1cccc(-c2nnc(SCC(=O)Nc3cccc(C(F)(F)F)c3)o2)c1	1	1
N#Cc1ccc(CSc2nnc(-c3ccncc3)o2)cc1	1	1
CCOc1ccccc1-c1nc(-c2ccc(NC(=O)c3ccncc3)cc2)no1	1	1
O=C(Nc1ccccc1-c1nc(-c2cccnc2)no1)c1ccccc1Cl	1	1
Cc1ccc(C)c(OCc2nc(-c3ccccc3Cl)no2)c1	1	1
Cc1ccc(NC(=O)CSc2nnc(-c3ccc(C(C)(C)C)cc3)o2)c(C)c1	1	1
Cc1cc(OCc2nc(-c3cccnc3)no2)cc(C)c1Br	1	1
Clc1ccc(OCc2ccccc2)c(-c2nc(-c3cccnc3)no2)c1	1	0.917
CC(C)(C)c1ccc(-c2nc(-c3ccncc3)no2)cc1	1	1
O=C(CSc1nnc(-c2ccccc2)o1)Nc1cccc(C(F)(F)F)c1	1	1
CCOc1nc(-c2ccccc2)ccc1-c1noc(-c2cccc(OC)c2)n1	1	1
Cn1c(SCc2ccc(Cl)cc2)nnc1-c1ccco1	1	1
CCOc1ccc(-c2nc(-c3ccccc3C)no2)cc1	1	1
Fc1ccc(-c2noc(COc3ccccc3)n2)cc1	0.5 (active)	1
Brc1ccc(-c2nnc(SCc3ccccc3)o2)cc1	1	1
Cc1ccc(OCc2nc(-c3ccccc3Cl)no2)cc1C	1	1
Cc1ccc(C(=O)CSc2nnc(-c3ccccc3)o2)cc1	1	1
c1ccc(OCc2nc(-c3cccs3)no2)cc1	0.0278 (active)	1
Cn1c(SCc2nc(-c3ccc(Br)cc3)no2)nnc1-c1ccco1	1	1
N#Cc1ccc(CSc2nnc(-c3ccco3)o2)cc1	1	1
COc1cccc(-c2noc(COc3ccc(C)c(C)c3)n2)c1	1	1
CC(Sc1nnc(-c2ccc(C(C)(C)C)cc2)o1)C(=O)Nc1nccs1 (stereo unspecified)	1	1

Structure (SMILES)	proportion of mobile C. elegans dauer larvae [1]	proportion of mobile D. dipsaci (Ditylenchus dipsaci)
CC(=O)Nc1ccc(C(=O)CSc2nnc(-c3cccc(Br)c3)o2)cc1	1	1
COc1ccccc1NC(=O)CSc1nnc(-c2cccc3ccccc23)o1	1	1
CCn1c(SCc2nnc(-c3ccccc3)o2)nnc1-c1ccco1	1	1
Cc1ccc(-c2noc(-c3ccccc3C)n2)cc1	0.562 (active)	1
CCc1ccc(C(=O)Nc2ccccc2-c2nc(-c3cccnc3)no2)cc1	1	1
Clc1ccc(OCc2nc(-c3ccccc3)no2)cc1	1	1
COc1ccccc1-c1nnc(SCc2ccc(F)cc2)o1	1	1
COc1ccc(CCC(=O)Nc2ccc(-c3noc(COc4ccccc4C)n3)cc2)cc1	1	1
N#Cc1cccc(CSc2nnc(-c3ccncc3)o2)c1		1
Cc1ncc2c(c1-c1noc(-c3ccccc3)n1)CCC2	0.929	1
O=C(CSc1nnc(-c2ccccc2)o1)OCc1ccccc1		1
COc1ccc(CCC(=O)Nc2ccc(-c3noc(-c4ccccc4C)n3)cc2)cc1	1	1
N#Cc1ccc(OCc2nc(-c3ccc(Br)o3)no2)cc1	1	1
NC(=O)COc1ccccc1-c1nc(-c2ccccc2Cl)no1		1
Cc1ccc(-c2noc(-c3cc(C)cc(C)c3)n2)cc1	1	1
O=C(Nc1ccccc1-c1nc(-c2ccncc2)no1)c1ccccc1Cl		1
COc1ccc(-c2nnc(SCC(=O)Nc3ccc(Cl)cc3Cl)o2)cc1	1	1
O=C(CSc1nnc(-c2ccco2)o1)Nc1ccc(Br)cn1		1
Clc1ccccc1-c1nc(-c2ccc3c(c2)OCO3)no1		1
Cc1cccc(NC(=O)CSc2nnc(-c3ccncc3)o2)c1C		1
COc1ccc(-c2noc(CSc3ccc(C)cc3)n2)cc1		1
COc1cccc(-c2noc(-c3c(F)cccc3F)n2)c1		1
Clc1cccc(OCc2nc(-c3ccncc3)no2)c1		1
CN(C(=O)CSc1nnc(-c2ccccc2)o1)c1ccccc1	1	1

Structure (SMILES)	proportion of mobile C. elegans dauer larvae [1]	proportion of mobile D. dipsaci (Ditylenchus dipsaci)
COc1ccc(C(=O)Nc2ccc(-c3nnc(SCc4ccccc4)o3)cc2)cc1	1	1
Cc1cccc(OC(C)c2nc(-c3ccncc3)no2)c1 (stereo unspecified)	0.85	1
Cn1c(SCc2nc(-c3cccs3)no2)nnc1-c1ccco1	1	1
COc1ccc(-c2nnc(SCc3c(Cl)cccc3Cl)o2)cc1	1	1
COc1ccc(Cl)cc1NC(=O)CSc1nnc(-c2ccncc2)o1	1	1
CCOc1ccccc1-c1nnc(SCc2ccc(C(=O)OC)o2)o1	1	1
CCOc1ccccc1-c1nc(-c2ccc(Br)cc2)no1		1
CCn1c(SCc2nc(-c3ccccc3)no2)nc2ccccc21		1
Cc1ccc(OC(C)c2nc(-c3ccncc3)no2)cc1C (stereo unspecified)		1
O=C(NC1CCCCC1)c1ccccc1-c1nc(-c2ccc(F)cc2)no1	1	1
Fc1ccc(-c2nc(-c3ccc(Cl)cc3)no2)cc1	1	1
Clc1cccc(-c2nc(-c3ccncc3)no2)c1		1
O=C(CSc1nnc(-c2ccc(Cl)cc2)o1)NC1CCCCC1		1
COc1nc2ccc(C)cc2cc1-c1noc(-c2cccnc2)n1	1	1
CC(C)c1ccc(NC(=O)CSc2nnc(-c3ccc(Br)cc3)o2)cc1	1	1
O=C(CSc1nnc(-c2ccccc2)o1)NC1CC2CCC1C2 (stereo unspecified)	1	1
CCCc1nnc(CSc2nnc(-c3ccc(Cl)cc3)o2)o1	1	0.812 (active)
Cc1ccc(NC(=O)CSc2nnc(-c3ccccc3)o2)cc1C		1
Brc1cccc(-c2nnc(SCc3ccccc3)o2)c1	1	1
Cc1cccc(-c2nnc(SCC(=O)NCCc3ccccc3)o2)c1	1	1
CCCCSc1nnc(-c2ccc(Br)cc2)o1		0.842 (active)
COc1ccc(-c2noc(COc3ccccc3Cl)n2)cc1	1	1
